Data taken from PubChem BioAssay AID687001 (Broad Institute, 2013).
Potency and affinity values are given separately. Activity calls are given as the source filed them.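 How the source made its calls: active means signal-lowering compounds whose fitted half-maximal concentration is at or below twice the top tested dose in every run; inconclusive means runs disagree, flat 30 to 70% inhibition, or poor curve fit; inactive means the rest.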

What follows are compounds tested against Protein S100-A4 (Homo sapiens) (UniProt P26447) (assay: S100A4-myosin IIA binding inhibitor potency, dose response, biochemical, fluorescence polarization, cherry-picked hits (AID 687001;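 further: 0% = DMSO neutral control wells and -100% = TFP positive control wells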)). Settings: FP, S100A4/TAMRA-myosin IIA peptide binding; series mostly up to 11 µM; activity change, negative = inhibition: at the top concentration.
Chain of Protein S100-A4 (Homo sapiens) (P26447 whole entry, looked up): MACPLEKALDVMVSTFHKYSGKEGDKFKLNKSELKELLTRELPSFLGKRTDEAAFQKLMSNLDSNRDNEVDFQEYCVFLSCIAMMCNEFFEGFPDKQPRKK

Activity change, negative = inhibition, inactive:
Cc1nn(C)cc1S(=O)(=O)Nc1ccc(C(F)(F)F)cc1 -0.107%, C[C@@H]1CCCCO[C@@H](CN(C)C(=O)C2CCCCC2)[C@@H](C)CN([C@H](C)CO)C(=O)c2cc(NC(=O)CCCCCC(=O)Nc3ccccc3N)ccc2O1 5.83% [at 10 µM], NC(=O)c1ccsc1NC(=O)c1ccco1 16.3%, COc1cc(NS(=O)(=O)c2ccc(NC(=O)c3ccc([N+](=O)[O-])cc3)cc2)ncn1 24.8%, COc1ccc(-c2ccc3c(c2)[C@@H]2[C@@H](CCN2C(=O)NC2CCCC2)[C@H](CO)N3C)cc1 -0.853% [at 10 µM], CN1c2ccc(-c3cccc(F)c3)cc2[C@H]2[C@H](CCN2C(=O)c2ccccc2F)[C@H]1CO 0.162% [at 10 µM], COc1ccc(CN2C[C@H](O)COC[C@@H]3O[C@@H](CC(=O)N(C)C)CC[C@H]32)cc1 3.69%, Cc1sc2nc(SCC(=O)N3CCOCC3)[nH]c(=O)c2c1-c1ccccc1 67.9% [at 5.6 µM], Cc1[nH]c2ccccc2c1CC(=O)Nc1ccc(Nc2cccnc2)c(Br)c1 19.9%, Nc1nc(SCC(=O)c2ccc(Cl)cc2)c2ncn(C3OC(CO)C(O)C3O)c2n1 (centres undefined) -1.28%, CN(C(=O)c1ccc(Br)o1)C1CCCCC1 1.27%, C[C@@H]1CN([C@H](C)CO)C(=O)CCCn2cc(nn2)CO[C@H]1CN(C)S(=O)(=O)c1ccc(Oc2ccccc2)nc1 -1.93%, C[C@@H]1CN([C@H](C)CO)C(=O)c2cc(NC(=O)C3CC3)ccc2O[C@@H]1CN(C)C(=O)Nc1ccc2c(c1)OCO2 -3.23% [at 10 µM], Cn1c(=O)c2sccc2n2c(CCCC(=O)N3CCN(c4ccccn4)CC3)nnc12 3.24%
